An excerpt weighted towards active compounds, which were near 7.1% of everything screened.
ELG1 genotoxic = inducers of genotoxicity in HEK293T ELG1-luciferase cells. HEK293T ELG1-luciferase reporter, luminescence, 16 h. hit rate 1.3% among 330,000. AID 504466. Potency, µM (top dose mostly 46 µM), hits mostly activators; note: nearly all actives have a fitted effect of over 60% in size
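Step 1: seed 2,000 HEK293T ELG1-luciferase cells per well. Step 2: add compound or DMSO, incubate 16 hr at 37 °C. Step 3: ONE-Glo, 30 min at room temperature, read luminescence.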
MCF10A rerep = inducers of DNA re-replication in MCF 10A breast cells | Potency, µM (doses to about 46.1 µM), most hits filed as activators | hit rate 2.9% among 350,000 | AID 624296 | MCF 10A DNA re-replication, Hoechst nuclear intensity, 48 h; note: nearly all actives have a fitted effect of over 50% in size
p53 reactivation = re-activators of mutant p53; H1299 p53-A138V BP100-luciferase reporter, luminescence, 24 h; hit rate 0.063% among 320,000; AID 504706; Potency, µM (series often up to 92.2 µM), usual class: activators; note: nearly all actives have a fitted effect of over 45% in size
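p53-null H1299 cells stably carrying temperature-sensitive p53-A138V and a BP100-luciferase reporter were pinned with compounds (4-point, 1:5 series) and held 24 hrs at 37 deg C. Luminescence was read 10 min after detection reagent.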
ELG1 repair inh = inhibitors of ELG1-dependent DNA repair in HEK293T cells; HEK293T ELG1-luciferase reporter, luminescence, 16 h; DNA damage induced by 5-fluorouridine; Potency, µM (top dose mostly 46.1 µM), actives largely listed as inhibitors; hit rate 2.3% among 330,000; note: nearly all actives have a fitted effect of over 55% in size
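Quantitative HTS, concentration-response format. 2,000 cells/well co-treated with 5-fluorouridine and compound, 16 hr in 5% CO2 at 37 °C; ONE-Glo luminescence read after 30 min.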
A-T KAP1 phos = candidate therapy for ataxia-telangiectasia; F2112 A-T fibroblasts, KAP-1 phosphorylation AlphaLISA; neocarzinostatin DNA damage 30 min before lysis; Potency, µM (top dose mostly 57.5 µM), most hits filed as activators; hit rate 0.19% among 320,000; note: nearly all actives have a fitted effect of over 45% in size
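hTERT-immortalized A-T patient fibroblasts (F2112), 500 cells/well in OPTI-MEM, 1% FBS, got compounds for 60 min, then NCS for 30 min at 37C. Lysates were then assayed for phospho-KAP-1 by AlphaLISA (anti-pKAP1 donor, anti-KAP1 acceptor beads), 6 hr at 25C.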
SW480 rereplic = DNA re-replication induction in SW480 cells; SW480 DNA re-replication, Hoechst DNA content imaging, 48 h; Potency, µM (highest dose often 46.1 µM), most hits filed as activators; AID 624297; hit rate 1.8% among 340,000; note: nearly all actives have a fitted effect of over 55% in size
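Hoechst fluorescence of nuclei (405 nm excitation, 500-530 nm emission) measured by plate-scanning imager after 48 hr compound exposure at 37 C; re-replication scored as increased number of nuclei with elevated intensity.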
A number is an active result; – = inactive; ? = inconclusive; · = no result given; [ ] = remark or other dose. Calls come from the whole dose curve; as a rule, active = well fitted curve in the direction sought with a large enough effect; inconclusive = small, poorly fitted or top-dose-only effect, or another doubt; inactive = no such curve, though single readings can be large; an effect the other way counts as inactive or inconclusive.

SMILES	ELG1 genotoxic	MCF10A rerep	p53 reactivation	ELG1 repair inh	A-T KAP1 phos	SW480 rereplic
CC(=O)OC1C(O)C(C)OC(OC2C(OC(=O)C3CCC4C(C3)OC3(CC(OC(=O)/C=C/c5ccccc5)C(C)CO3)C43CO3)OC(C)C(O)C2OC(C)=O)C1O (stereo unspecified)	·	?	·	·	·	0.206µM
CCOP(=O)(OCC)c1nc(-c2ccc(Cl)cc2)oc1NCc1ccccc1	–	–	–	23.1µM	–	–
COc1ccc(NC(=O)c2c(C)nn(Cc3ccccc3Cl)c2Cl)cc1Cl	–	16.4µM	–	–	–	–
CC(C)c1ccc(C(O)P(=O)(OCc2ccccc2)c2ccc(N(C)C)cc2)cc1 (stereo unspecified)	–	?	–	?	–	–
CCC1CCCCN1CCCNS(=O)(=O)c1ccc2c(c1)oc(=O)n2C (stereo unspecified)	–	?	–	–	–	–
Nc1c(C(=O)NCc2ccco2)c2nc3ccccc3nc2n1Cc1ccccc1	–	?	–	?	–	20.6µM
COc1cc(NS(=O)(=O)c2ccc3c(c2)oc(=O)n3C)cc(OC)c1OC	–	?	–	?	–	20.6µM
CC(=O)c1ccc(NC(=O)CSc2nc(=O)cc(N)n2-c2ccccc2)cc1	?	–	–	?	–	–[1.84 µM]
COc1ccc(Cn2c(N)c(C(=O)NCc3ccco3)c3nc4ccccc4nc32)cc1	–	10µM	–	?	–	2.31µM
COc1cc(C)c(CN2CC=C(c3ccc(F)cc3)CC2)cc1C	–	?	–	–	?	–
C=CCN(C1=NCCN1)c1c(Cl)cccc1Cl	·	–	·	·	·	–
CN(C)C(=O)Oc1cc(OC(=O)N(C)C)cc([C@@H](O)CNC(C)(C)C)c1	·	–	·	·	·	–
CC(C)(C)NCC1(CO)SC(N)=NC1=O (stereo unspecified)	–	20.6µM	–	–	–	?
O=C(Oc1ccccc1)N(c1ccccc1)c1ccccc1	–	–	–	–	?	–
FC(F)(F)c1nc(N2CCN(c3ccccc3)CC2)nc2c1CCCCC2	–	?	–	–	–	–
CCCCOP(=O)(c1ccc(N(C)C)cc1)C(Nc1ccccc1)c1ccccc1 (stereo unspecified)	–	20.6µM	–	?	–	?
CCCC(CCC)C(=O)OC1C[C@H]2CC[C@@H](C1)[N+]2(C)C (stereo partly specified)	–	?	–	–	–	–
Nc1ccc(N2CCN(Cc3ccccc3Cl)CC2)c(Cl)c1	–	20.6µM	–	–	–	–
COc1ccc(S(=O)(=O)N2Cc3cnnn3-c3ccccc3C2C#N)cc1 (stereo unspecified)	·	–	·	·	·	–[9.22 µM]
O=c1[nH]c(=S)[nH]c(O)c1N=Nc1ccc(SC(F)F)cc1	6.51µM	?	?	?	–	–
CCC(=O)c1ccc(OC(=O)N(C)c2ccccc2)cc1	14.6µM	–	?	?	–	–
CCOc1ccc(N(CC)S(=O)(=O)c2ccc3c(c2)oc(=O)n3C)cc1	–	?	–	–	–	–
CCn1c(O)c(N=Nc2ccc(S(=O)(=O)N3CCOCC3)cc2)c(=O)n(CC)c1=S	–	?	–	?	–	?
Nc1ccc2c3c(cccc13)CC2	–	16.4µM	–	–	–	16.4µM
CCOc1cc2c(cc1OCC)-n1cccc1C(c1cccc(OCC)c1O)NC2 (stereo unspecified)	–	18.4µM	–	?	–	–
SMILES	ELG1 genotoxic	MCF10A rerep	p53 reactivation	ELG1 repair inh	A-T KAP1 phos	SW480 rereplic
C[C@@H]1C[C@H]2OC(=O)C3(CO3)[C@H]2[C@H](O)[C@]2(C)C(=O)C3OC3[C@@H]12 (stereo partly specified)	–	·	–	?	–	·
Cc1[nH]c2ccc(OC(F)(F)F)cc2c1CCNCc1ccc(Cl)cc1	–	?	–	–	–	16.4µM
CCn1c(O)c(N=Nc2cccc(S(=O)(=O)N3CCOCC3)c2)c(=O)n(CC)c1=S	–	?	–	18.3µM	–	?
O=S(=O)(c1ccc(F)c(F)c1F)N1CCN(c2ncnc3sccc23)CC1	–	?	–	?	–	?
CCC(=O)Nc1ccc(-c2ccc(N3CCN(C)CC3)nn2)cc1	?	–	?	?	–	–
COc1ccc(NC(=O)CCn2cc(C)c3ccccc32)cc1	–	–	–	?	–	–
Cc1ccc(-c2nc3ccc(Cl)cc3n2OC(=O)N(C)C)cc1	2.91µM	–	–	?	–	–
CC(C)CCOP(=O)(c1ccc(N(C)C)cc1)C(O)c1c(Cl)cccc1Cl (stereo unspecified)	–	?	–	–	–	–
COC(=O)C1=C(c2cc3ccccc3o2)C[C@@H]2CC[C@H]1N2C(=O)N1CCCC1	·	–	·	·	·	–
CC(C)c1ccc(N2C(=O)NC(=O)/C(=C\C=C\c3ccco3)C2=O)cc1	–	3.66µM	–	?	–	20.6µM
Cc1ccccc1NC(=NCCCN1CC1)Nc1ccccc1C	·	20.6µM	·	·	·	?
Cc1nn(-c2ccccc2)c2c1P(=O)(O)/C(=C1\N(C)c3ccccc3C1(C)C)C=N2	–	11.6µM	–	–	–	–
CC(C)N(Cc1ccccc1)C(=O)CCS(=O)(=O)c1ccc2c(c1)oc(=O)n2C	–	–	?	–	–	–
CCCCCCC(=O)O[C@H]1CC[C@H]2[C@@H]3CCC4CC(=O)C=C(C)[C@]4(C)[C@H]3CC[C@]12C (stereo partly specified)	·	–	·	·	·	?
O=C1NC(=O)N(Cc2ccccc2)C(=O)/C1=C/C=C/c1ccco1	–	4.11µM	–	?	–	18.4µM
C=CCn1c(O)c(C(C)=Nc2ccc(N(CC)CC)cc2)c(=O)[nH]c1=O	–	?	–	?	–	14.6µM
COc1cc2c(cc1OC)[C@@H]1C(=O)c3ccc4c(c3O[C@@H]1CO2)C[C@H](C(C)C)O4	–	?	–	0.058µM	–	?
CCOC(=O)c1c(-n2c(C)cc(/C=C3/C(=O)NC(=O)N(CC)C3=O)c2C)sc2c1CCCC2	·	–	·	·	·	–
COc1ccc(-c2nn(-c3ccccc3)cc2C(=O)N2c3ccc(C)cc3C3CN(C)CCC32)cc1 (stereo unspecified)	–	?	–	?	–	–
c1ccc(-c2ccc(C(c3ccccc3)n3ccnc3)cc2)cc1 (stereo unspecified)	–	10.3µM	–	?	–	?
Cc1cccc(N=C2c3cc([N+](=O)[O-])ccc3-c3c2cc([N+](=O)[O-])cc3[N+](=O)[O-])c1	·	18.4µM	·	·	·	18.4µM
CCN1C(=O)C(=C2C=C(C)N(Cc3ccco3)C(C)=C2)C(=O)N(CC)C1=S	–	13µM	–	?	–	?
N#CCCn1cc(C(=O)Nc2ccc([N+](=O)[O-])cc2)c(-c2ccc3c(c2)OCCO3)n1	–	–	–	?	–	–
